Records with an inconclusive call do not appear. Entries that show only a call come without a potency. The source made the active and inactive calls. The call rests on the fitted dose curve; in most records, active means well fitted inhibition curve with a large enough effect; inconclusive means small, poorly fitted or top-dose-only effect; inactive means no such curve, though single readings can be large or run the other way.
What was measured:
[1] = tested on: Zika virus NS2B-NS3 protease (unlinked complex); assay: Primary screen GU Rhodamine qHTS for Zika virus inhibitors: Unlinked NS2B-NS3 protease assay (AID 1347159); further: nearly all actives have a fitted effect of over 60% in size
Method in brief: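 Percent inhibition came from the 15-min rise in Rhodamine110 fluorescence (1.5 microM substrate, ~15% conversion), normalized to no-inhibitor and no-enzyme wells and Hill-fitted. Unlinked protease, 25 nM, pH 8.0 Tris buffer; compounds up to 114 microM, 15-min preincubation.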

[2] = tested on: Zika virus NS2B-NS3 protease (linked construct); assay: Primary screen NINDS Rhodamine qHTS for Zika virus inhibitors (AID 1347160); further: nearly all actives have a fitted effect of over 55% in size
Method in brief: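 Rhodamine110-peptide cleavage (1.5 µM substrate) by 25 nM linked NS2B-NS3 enzyme at pH 8.0 (Tris, Tween 20), after 15 min RT preincubation with compounds; 15-min fluorescence change normalized to controls and Hill-fitted.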
Potency means the concentration at half of the fitted maximal effect.

Row | Structure (SMILES) | Potency [1] | Potency [2]
1 | C=C1C(=O)OC2/C=C(\C)CC3C=C(CC/C=C(\C)CCC12)C(=O)O3 (stereo unspecified) | inactive | inactive
2 | C=C1C(=O)OC2/C=C(\C)CC/C=C(\C)CC(OC(C)=O)C12 (stereo unspecified) | inactive | inactive
3 | CN(C)C(=O)NC1(c2ccccc2)CCN(CCC[C@]2(c3ccc(Cl)c(Cl)c3)CCCN(C(=O)c3ccccc3)C2)CC1 | inactive | inactive
4 | COc1ccc(CN2CCN(C(=O)CCNC(=O)c3ccc(C(C)(C)C)cc3)CC2)cc1 | inactive | inactive
5 | COc1cccc(-c2cn(-c3ccc(CCN4CCC(O)CC4)cc3)c3ncnc(N)c23)c1 | inactive | inactive
6 | Cc1[nH]c(/C=C2\C(=O)Nc3ccc(F)cc32)c(C)c1C(=O)NCCN1CCCC1 | inactive | inactive
7 | Cc1cccc(CC(=O)N2CCc3c2ccc(-c2cn(C)c4ncnc(N)c24)c3F)n1 | inactive | inactive
8 | CC12CCC(OC3OC(CO)C(O)C(O)C3OC3OC(CO)C(O)C(O)C3O)CC1CCC1C2CCC2(C)/C(=C3/COC(=O)C3)CCC12O (stereo unspecified) | inactive | inactive
9 | CCNC1(C(N)=O)CCN(c2ncnc3c2nc(-c2ccccc2Cl)n3-c2ccc(Cl)cc2)CC1 | inactive | inactive
10 | CC(=O)NC(C(=O)O[C@H]1CCC(C)(C)[C@@H]2CC=C3C(=O)OCC3(O)[C@@]12C)C(C)C (stereo partly specified) | inactive | inactive
11 | COc1ccc(Sc2ccc(NC(=O)c3ccccc3Cl)cc2C#N)cc1 | inactive | inactive
12 | CCCCCCCCn1cc(CN(CC)CC)c2cc(-c3cnc(N)nc3)ccc21 | inactive | inactive
13 | CC(=O)C=C=C1C(C)(C)CC(O)CC1(C)O[C@@H]1O[C@H](CO[C@H]2OC[C@](O)(CO)[C@H]2O)[C@@H](O)[C@H](O)[C@H]1O (stereo partly specified) | 20 µM (active) | 11.2 µM (active)

Source: PubChem BioAssay (NCATS)
